HIV Env fusion: inhibitors of HIV Env-mediated cell fusion. 360,000 tested, 1.1% active. HeLa-JRFL Env/CEM21 cell fusion, luciferase. inhibition, % at 12.3 µM;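 active means mean replicate inhibition score of at least 50 and every replicate individually at or above 50; inconclusive means only one of the two criteria met; inactive means mean below 50 and not all replicates reaching 50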
MITF act: MITF TRPM1 promoter activation in melanoma cells; SK-MEL-5 TRPM1-promoter luciferase, 24 h; % of positive control, neutral wells = 0; AID 588334; activation, % at 12.5 µM; 300,000 tested, 0.75% active;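 active means mean activation of at least 80% with every replicate also reaching 80%; inconclusive means mean reaches 80% but some replicate falls short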
Wnt act: Wnt/beta-catenin pathway activation. activation, % at 9.35 µM. Wnt/beta-catenin reporter cell assay, activator, plate reader. 300,000 tested, 1.2% active; in the data active means activation above about 30%, passing the limit was not always enough; inconclusive means no clear call, values can overlap the other calls
esBAF inh: blocks esBAF chromatin remodeling in mouse ES cells; reporter increase, % at 12.5 µM; Bmi1-luciferase knock-in reporter, 24 h; 100% = twice the neutral-well signal; 350,000 tested, 2% active; in the data active means activation above about 40%; inconclusive means no clear call, values can overlap the other calls;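 further: a rise in the Bmi1 reporter signal indicates esBAF inhibition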
miR-122 sensor: miR-122 inhibition in Huh7 cells; Huh7 miR-122 Renilla luciferase sensor, 48 h; neutral wells = 0, positive control = 100; activation (reporter increase), % at 12.5 µM; 340,000 tested, 0.3% active;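 active means mean replicate activation score at least 90 and every replicate individually at or above 90; inconclusive means only one of the two criteria met; inactive means neither criterion met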;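 further: higher luciferase means less miR-122 activity so hits act as miR-122 inhibitors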
Large screens that a line does not name were inactive; [ ] = dose if it differs, or a comment. The list is not random: actives were taken first. Their share in the collection is about 3.4%.

COc1cccc(/C=N/Nc2ccc([N+](=O)[O-])cc2)c1O	MITF act 104.3, Wnt act 39.9 (no result: miR-122 sensor)
COc1ccc(CN(C)C[C@@H]2OCCCC[C@@H](C)Oc3ccc(NC(=O)Nc4ccc(F)cc4)cc3C(=O)N([C@H](C)CO)C[C@H]2C)cc1	none (no result: MITF act, Wnt act)
O=Cc1c[nH]c2ccc(OCc3ccccc3)cc12	none (no result: HIV Env fusion)
CCc1ccc(NC(=O)CSc2nc3cc(C(=O)OC)ccc3c(=O)n2CC2CCCO2)cc1 (centres undefined)	none (no result: MITF act, Wnt act)
O=C(O)c1cccc(-c2noc(-c3cccc(Cl)c3)n2)c1	Wnt act 37 (no result: HIV Env fusion)
O=C(Nc1ccc(C(F)(F)F)cc1Cl)c1ccc(Cn2cc(Br)cn2)o1	none (no result: HIV Env fusion)
c1ccc(-c2ccc3c(n2)CCCN3Cc2ccccn2)cc1	HIV Env fusion 61, Wnt act 35 (no result: MITF act, esBAF inh, miR-122 sensor)
C[C@@H]1CN([C@@H](C)CO)C(=O)Cc2cc(NC(=O)Nc3ccc(C(F)(F)F)cc3)ccc2O[C@@H]1CN(C)Cc1ccc(C(F)(F)F)cc1	none (no result: MITF act, Wnt act)
CC(=O)NCCN=Cc1sc2ccccc2c1O	none
Brc1ccc(-c2nnc(-c3cccnc3)o2)cc1	MITF act inconclusive, Wnt act inconclusive (no result: esBAF inh, miR-122 sensor)
Cc1ccc(S/C=C\C(=O)c2ccccc2)cc1	Wnt act 55.9 (no result: HIV Env fusion, esBAF inh, miR-122 sensor)
COc1ccccc1-c1cc(C(=O)N2CCCC2)no1	Wnt act 37
CC(=O)n1nc(-c2ccc(C)cc2)nc1NCc1ccco1	MITF act 104.6 (no result: esBAF inh, miR-122 sensor)
C[C@@H]1CN([C@H](C)CO)S(=O)(=O)c2ccc(C#CC3CC3)cc2O[C@H]1CN(C)Cc1ccncc1	none (no result: MITF act, Wnt act)
COCC(=O)Nc1ccc2c(c1)[C@H]1C[C@H](CC(=O)N3CCCCC3)O[C@@H](CO)[C@H]1O2	none (no result: MITF act, Wnt act)
Cc1ccc(Cc2cnc(N3C(=N)SC(c4ccccc4)C3=O)s2)cc1 (centres undefined)	esBAF inh 53
O=C(C[C@H]1CC[C@@H]2[C@H](COC[C@@H](O)CN2S(=O)(=O)c2cccc(Cl)c2)O1)NC1CCC1	none (no result: HIV Env fusion, MITF act, Wnt act)
CC(C)(C)c1cc(C(=O)NCc2cc(F)cc3c2OCOC3)n(Cc2ccccc2)n1	esBAF inh 50 (no result: MITF act)
COc1ccc(OCC(=O)Nc2cc(-c3nn(C)c(=O)c4ccccc34)ccc2OC)cc1	HIV Env fusion 86
Cc1oc(-c2ccccc2F)nc1CN1CCC(C(=O)NCc2cccnc2)CC1	none
C[C@H]1CN([C@@H](C)CO)C(=O)c2cc(C#Cc3ccccc3)cnc2O[C@@H]1CN(C)C(=O)C1CC1	none (no result: MITF act, Wnt act)
Cc1nn(Cc2c(F)c(F)c(F)c(F)c2F)c(C)c1NC(=O)c1ccc(COc2ccccc2Cl)o1	HIV Env fusion 66 (no result: Wnt act)
C[C@H]1CN([C@@H](C)CO)C(=O)c2cc(-c3ccncc3)cnc2O[C@@H]1CN(C)Cc1ccc(Oc2ccccc2)cc1	none (no result: MITF act, Wnt act)
CC1CCN(C(=O)c2cc(-c3ccccc3O)on2)CC1	MITF act 104, Wnt act 63 (no result: HIV Env fusion)
C[C@H](CO)N1C[C@H](C)[C@H](CN(C)C(=O)Nc2ccc(F)cc2)Oc2ccc(NC(=O)Cc3ccccc3)cc2C1=O	none (no result: HIV Env fusion, MITF act, Wnt act)
CC(C)(C)NC(=O)CSc1nc(-c2ccc(F)cc2)cs1	Wnt act 38 (no result: esBAF inh)
COc1ccc(N=c2scc(-c3ccc(OC)cc3)n2CCO)cc1	HIV Env fusion 71 (no result: esBAF inh)
C[C@@H]1CCCCO[C@H](CN(C)C(=O)c2ccncc2)[C@H](C)CN([C@@H](C)CO)C(=O)c2cc(NS(=O)(=O)c3cn(C)cn3)ccc2O1	none (no result: MITF act, Wnt act)
COc1ccc(NC(=O)N(C)C[C@@H]2Oc3cc(C#CCN(C)C)ccc3S(=O)(=O)N([C@@H](C)CO)C[C@@H]2C)cc1	none (no result: MITF act, Wnt act)
O=C(O)c1cccc(COc2ccc3c(c2)CCC3)c1	HIV Env fusion 85 (no result: esBAF inh)
Cc1ccc(O)c(-c2cc3ccccc3[nH]2)c1	Wnt act 36.7
Fc1cc2[nH]c(=S)[nH]c2cc1Cl	HIV Env fusion 57 (no result: esBAF inh, miR-122 sensor)
CCCCn1c(SCC(=O)Nc2nnc(CC)s2)nc2c1c(=O)n(C)c(=O)n2C	miR-122 sensor 237.4 (no result: Wnt act)
CCOC(=O)c1cc(-c2ccccc2C)nn1Cc1cc(CC)no1	none
CCCC(=O)Nc1ccc2c(c1)C(=O)N(C)[C@@H]1CC[C@H](CC(=O)NCC(F)(F)F)O[C@@H]1CO2	none (no result: MITF act, Wnt act)
CCOC(=O)c1ccc(NC(=O)c2ccccc2)cc1	MITF act 114 (no result: HIV Env fusion)
Cc1ccc(C(=O)Nc2ccc3c(c2)CCC3)cc1	none
CC(=O)NCc1ccc(-c2nc3ccccc3s2)cc1	none
CN(C)CCCNC(=O)C[C@@H]1CC[C@H](NC(=O)Cc2cccnc2)[C@H](CO)O1	none (no result: MITF act, Wnt act, miR-122 sensor)
Cc1cc(NC(=O)CS(=O)(=O)c2cn(Cc3cccc(C(F)(F)F)c3)c3ccccc23)no1	HIV Env fusion 78 (no result: MITF act)
Cn1cccc1C(=O)OCc1csc(-c2ccccc2)n1	Wnt act 71 (no result: esBAF inh)
COc1cc(OC)cc(-c2noc(-c3csc([C@@H]4C[C@H](O)[C@@H](CO)O4)n3)n2)c1	esBAF inh 48.1 (no result: MITF act)
c1ccc(NCCc2ccccn2)cc1	esBAF inh 46 (no result: miR-122 sensor)
Cc1sc2ncn(/N=C/c3ccco3)c(=O)c2c1C	esBAF inh 49
COc1cccc(C(=O)N=c2sc3c(C)ccc(OC)c3n2C)c1	esBAF inh 48 (no result: miR-122 sensor)
Cc1noc(C)c1S(=O)(=O)N(C)C[C@@H]1Oc2ccc(NS(C)(=O)=O)cc2C(=O)N([C@@H](C)CO)C[C@@H]1C	none (no result: HIV Env fusion, MITF act, Wnt act)
O=C(Nc1ccc(CN2CCOCC2)cc1)c1ccccc1F	Wnt act 39 (no result: MITF act)
C[C@@H]1CN([C@@H](C)CO)C(=O)Cc2cc(NC(=O)Nc3ccc(C(F)(F)F)cc3)ccc2O[C@H]1CN(C)Cc1ccc(C(F)(F)F)cc1	HIV Env fusion 56.5[16.7 µM] (no result: MITF act, Wnt act)
CC(C)CC#Cc1cnc2c(c1)C(=O)N([C@@H](C)CO)C[C@@H](C)[C@H](CN(C)Cc1ccc3c(c1)OCO3)O2	none (no result: MITF act, Wnt act)
O=C(CCn1cccn1)N1CCCC(N2CCN(c3cccc(C(F)(F)F)c3)CC2)C1 (centres undefined)	Wnt act 31.7
O=C(NNc1cccc(Cl)n1)c1ccc(Cl)cc1Cl	esBAF inh 52 (no result: MITF act, Wnt act)
CC(=O)c1ccc(NC(=O)CSc2nc(=O)cc(N)n2-c2ccccc2)cc1	esBAF inh 63
O=C(Oc1cccc(/C=N/NC(=O)c2ccccn2)c1)c1ccc([N+](=O)[O-])cc1	Wnt act 34
CN(c1ccccc1)S(=O)(=O)c1cccc(NC(=O)c2cc3ccccc3oc2=O)c1	esBAF inh 53.5

Source: PubChem (Broad Institute)
